Bioassay records deposited in PubChem by several laboratories.
BoNT F protease: blocks Botulinum neurotoxin F light chain protease | Multiplex microsphere protease cleavage assay, flow cytometry | inhibition, % at 10 µM | 360,000 tested, 0.22% active; in the data active = inhibition above about 35%, passing the limit was not always enough; inconclusive = no clear call, values can overlap the other calls
Anthrax LF prot: blocks Bacillus anthracis lethal factor protease; P15917; multiplex microsphere protease cleavage assay, LF; inhibition, % at 10 µM; 360,000 tested, 0.12% active
Target sequence (P15917 whole entry, looked up): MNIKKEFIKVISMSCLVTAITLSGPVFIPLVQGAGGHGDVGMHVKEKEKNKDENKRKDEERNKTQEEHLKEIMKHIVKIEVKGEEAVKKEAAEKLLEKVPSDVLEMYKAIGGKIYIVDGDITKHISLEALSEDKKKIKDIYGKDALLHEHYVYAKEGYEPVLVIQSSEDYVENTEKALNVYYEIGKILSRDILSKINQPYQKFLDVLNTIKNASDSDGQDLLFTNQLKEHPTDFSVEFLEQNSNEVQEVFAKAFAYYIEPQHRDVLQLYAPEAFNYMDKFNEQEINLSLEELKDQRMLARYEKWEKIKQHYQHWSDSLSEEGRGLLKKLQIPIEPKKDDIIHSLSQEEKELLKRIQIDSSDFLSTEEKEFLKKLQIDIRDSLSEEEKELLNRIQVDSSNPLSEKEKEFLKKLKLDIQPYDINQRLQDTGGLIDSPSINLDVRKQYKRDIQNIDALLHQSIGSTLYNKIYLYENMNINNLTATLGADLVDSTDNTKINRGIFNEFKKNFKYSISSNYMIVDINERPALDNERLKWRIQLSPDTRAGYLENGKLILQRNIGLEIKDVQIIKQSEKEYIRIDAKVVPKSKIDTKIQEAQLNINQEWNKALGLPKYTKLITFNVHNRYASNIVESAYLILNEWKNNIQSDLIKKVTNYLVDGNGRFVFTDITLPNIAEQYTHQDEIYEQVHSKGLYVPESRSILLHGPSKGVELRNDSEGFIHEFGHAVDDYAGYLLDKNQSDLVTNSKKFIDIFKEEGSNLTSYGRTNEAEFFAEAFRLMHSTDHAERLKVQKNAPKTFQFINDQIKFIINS
SSB-PriA inh: inhibitors of Klebsiella pneumoniae PriA binding to SSB C-terminal tail. AlphaScreen SSBct-PriA binding, biotinylated peptide. inhibition, % at 33 µM. 430,000 tested, 0.6% active. AID 1272365; in the data active = inhibition mostly above about 37%, no sharp cut-off; inactive = mostly below about 20%
BoNT A protease: blocks Botulinum neurotoxin A light chain protease; inhibition, % at 10 µM; 360,000 tested, 0.17% active; AID 588499; multiplex microsphere protease substrate cleavage, flow cytometry
Bead autofluor: flagged as autofluorescent in microsphere protease counterscreen. fluorescence intensity (test concentration not listed). 360,000 tested, 3.1% active. AID 624483. compound autofluorescence counterscreen, microsphere flow cytometry; active compounds read high; in the data active = fluorescence intensity above about 16000; inconclusive = no clear call, values can overlap the other calls
Of the large screens only hits and unclear results are named; the others gave an inactive call. This is a sample that favours compounds with a hit; in the whole collection about 3.1% have one here. Rule as the data show it, unless noted: active = inhibition above about 30%; inconclusive = no clear call, values can overlap the other calls; inactive = below that.

O=C(Nc1nc2c(s1)C(=O)NCCC2)c1cccc(-n2cccn2)c1	none (no result: BoNT F protease, Anthrax LF prot, BoNT A protease, Bead autofluor)
CC(C)c1ccc2oc(-c3ccc(N)cc3)nc2c1	Bead autofluor 21916
CCOc1ccc(NC(=O)Cn2cnc3c([nH]c4cc(OC)c(OC)cc43)c2=O)cc1	none (no result: BoNT F protease, Anthrax LF prot, BoNT A protease, Bead autofluor)
CC(C)C(=O)NC(c1ccccc1)c1cc([N+](=O)[O-])c2cccnc2c1O (stereo not given)	none
CCC(CNC(=O)Nc1ccccc1C)(OC)c1ccccc1 (stereo not given)	none (no result: BoNT F protease, Anthrax LF prot, BoNT A protease, Bead autofluor)
COc1ccc(-n2c(-c3ccc(Cl)cc3)c[n+]3c2CCc2ccccc2-3)cc1	none
Cc1ccccc1Cn1cnc2c([N+](=O)[O-])c(C)c(C)cc21	Bead autofluor 21365
CCOC(=O)C(C(=O)OCC)c1cc(Br)c2noc3c2c1C(=O)c1ccccc1-3	Anthrax LF prot 58, BoNT A protease 68
CN(C)c1ccc(/C=C(\NC(=O)c2ccccc2)C(=O)NCCCn2ccnc2)cc1	SSB-PriA inh 38.5
CC1(C)C(=O)NCCN1C(=O)CS(=O)(=O)c1ccc(F)cc1	none (no result: BoNT F protease, Anthrax LF prot, BoNT A protease, Bead autofluor)
CCCCn1c(SCC(=O)Nc2nnc(C(C)C)s2)nc2c1c(=O)n(C)c(=O)n2C	Bead autofluor 20755
CN(C)S(=O)(=O)c1ccc(Oc2ccccc2)cc1	none
CC(C)CN1C(=O)NC(NC(=O)c2cccs2)(C(F)(F)F)C1=O (stereo not given)	BoNT A protease inconclusive, Bead autofluor 21985
Cc1ccc(C(=O)NNC(=O)CSc2nnc(-c3ccncc3)n2C)cc1	Bead autofluor 16351
O=C(NCCCn1ccnc1)/C(=C/c1ccccc1)NC(=O)c1ccccc1	none
COc1ccc(CNC(=O)Cn2nc(C(F)(F)F)c3c2CCC3)cc1	none
CCCc1cc(=O)[nH]c(SCc2cc(Cl)ccc2OC(F)F)n1	Bead autofluor 24635
CC1CCCC(C)N1C(=O)COC(=O)CSc1ccc(C(N)=O)cc1[N+](=O)[O-] (stereo not given)	Bead autofluor 21171
O=[N+]([O-])c1cccc2cccnc12	none (no result: BoNT F protease, Anthrax LF prot, BoNT A protease, Bead autofluor)
O=C(NCc1ccc2c(c1)OCO2)C1CCN(c2ccc(S(=O)(=O)N3CCCC3)cc2)CC1	Bead autofluor 19826
Cc1ccc(NCc2ccc(O)c3ncccc23)cc1C	SSB-PriA inh 41
Cc1ccc(C)c(S(=O)(=O)N2CCN(C(=O)c3cnccn3)CC2)c1	Bead autofluor 23149
CCN1CCN(Cc2ccc(NC(=O)c3cc(NC(=O)c4cc5cccc(OC)c5o4)cc(OC)c3)cc2C(F)(F)F)CC1	SSB-PriA inh 73
CCCC(=O)Nc1[nH]c(=S)c(C#N)c(-c2ccc(OC(=O)CCC)cc2)c1C#N	SSB-PriA inh 97 (no result: BoNT F protease, Anthrax LF prot, BoNT A protease, Bead autofluor)
COc1ccc(C(=O)N2CCCC(c3nc(-c4cccs4)no3)C2)cc1 (stereo not given)	Bead autofluor 19734
CCOC(=O)C1CCCN(C(c2ccccc2Cl)C2Sc3nc(C)nn3C2=O)C1 (stereo not given)	none (no result: BoNT F protease, Anthrax LF prot, BoNT A protease, Bead autofluor)
CC1CCCCN1C(=O)COC(=O)CSc1ccc(C(N)=O)cc1[N+](=O)[O-] (stereo not given)	none
O=C(/C=C/c1cccc([N+](=O)[O-])c1)Nc1cccc(Br)c1	none (no result: BoNT F protease, Anthrax LF prot, BoNT A protease, Bead autofluor)
O=C(Nc1ccccc1)c1cc2ccccc2o1	none
Cc1ccsc1C=NNC(=O)C1CC(=O)N(c2ccccc2)C1 (stereo not given)	none (no result: BoNT F protease, Anthrax LF prot, BoNT A protease, Bead autofluor)
CCOC(=O)c1[nH]c2ccccc2c1NC(=O)c1ccc2c(c1)OCO2	SSB-PriA inh 97
CN(C)CCCN(C(=O)c1cc2c(ccc3ccccc32)oc1=O)c1nc2cc3c(cc2s1)OCCO3	SSB-PriA inh 66.0 (no result: BoNT F protease, Anthrax LF prot, BoNT A protease, Bead autofluor)
COc1ccc(-c2[nH]nc3c2C(c2ccsc2)C(C#N)=C(N)O3)cc1 (stereo not given)	Bead autofluor 16667
Cc1cccc(C)c1OCC(O)CNC(C)C (stereo not given)	none
Cc1cc(C(=O)NCc2ccco2)no1	Bead autofluor 22251
C=CCCc1nnc(N)o1	none (no result: BoNT F protease, Anthrax LF prot, BoNT A protease, Bead autofluor)
CCS(=O)(=O)Nc1ccc(Cc2ccc(NS(=O)(=O)CC)cc2)cc1	none
C=CCSc1n[nH]c(-c2ccc(OCCCC)cc2)n1	Bead autofluor 16907
Cc1ccccc1-c1nnn(CC(=O)Nc2ccc3c(c2)OCO3)n1	none
Cn1c(C(=O)Nc2ccc3c(c2)OCCO3)cc2sccc21	Bead autofluor 16792
COC(=O)C1CC(OC)CN1C(=O)CCc1ccccc1Br (stereo not given)	none (no result: BoNT F protease, Anthrax LF prot, BoNT A protease, Bead autofluor)
O=C(CSc1nnc2scc(-c3ccccc3)n12)NCC1CCCO1 (stereo not given)	Bead autofluor 21160
O=c1nc2sc3ccccc3n2c(=O)n1-c1cccc(Cl)c1	none
COc1ccc(Cn2c(SCc3ccc(C)cc3)nc3cc(OC)c(OC)cc3c2=N)cc1Cl	Bead autofluor 16606
Cc1nc2ncnn2c(N2CCN(c3cccc(C(F)(F)F)c3)CC2)c1C	Bead autofluor 22031
CCn1c(SCC(=O)N/N=C/c2ccc(OC)c(OC)c2)nc2ccccc21	Bead autofluor 22575 (no result: SSB-PriA inh)
COc1cc(C(=O)Nc2ccc(S(=O)(=O)NC(C)C)cc2)cc(OC)c1OC	Bead autofluor 16279
Cc1ccnc2c(O)cccc12	none (no result: BoNT F protease, Anthrax LF prot, BoNT A protease, Bead autofluor)
Cc1ccnc(N2CCC(C(=O)NCc3ccc4c(c3)OCO4)CC2)n1	BoNT A protease inconclusive, Bead autofluor 20911
COC(=O)c1cc(NC(=O)CC2NC3CCCCC3NC2=O)cc(C(=O)OC)c1 (stereo not given)	Bead autofluor 22818
CC1CC(=O)N(CC(=O)Nc2ccc3c(c2)OCO3)c2ccccc2S1 (stereo not given)	Bead autofluor 17388
C=CCNC(=O)c1cc2sccc2n1C	none
COc1ccc(CNC(=O)Cn2ncn3nc(-c4ccc(F)cc4)cc3c2=O)cc1	none (no result: BoNT F protease, Anthrax LF prot, BoNT A protease, Bead autofluor)
CN(C)S(=O)(=O)c1ccc(C(=O)N2CCC(Oc3cnccn3)CC2)cc1	none (no result: BoNT F protease, Anthrax LF prot, BoNT A protease, Bead autofluor)
CCCCn1cnc2c(c(-c3ccccc3)c(-c3ccccc3)n2Cc2ccco2)c1=N	BoNT F protease inconclusive, Anthrax LF prot inconclusive, Bead autofluor inconclusive
O=C(NCc1ccc2c(c1)OCO2)C1CCN(c2ncccn2)CC1	BoNT A protease inconclusive, Bead autofluor 21984
CC(=O)N(C)c1ccc(NC(=S)Nc2ccccc2)cc1	none
CCOc1ccc(N(C(C)C(=O)NC(C)CC)S(C)(=O)=O)cc1 (stereo not given)	Bead autofluor 19908
Cc1nc(SCC(=O)c2cc(C)n(-c3cccc(C(F)(F)F)c3)c2C)c2cc(-c3ccccc3)sc2n1	none (no result: BoNT F protease, Anthrax LF prot, BoNT A protease, Bead autofluor)
Cc1ccccc1NC(=O)/C(=C\c1cccs1)NC(=O)c1ccco1	Bead autofluor 23554
Cc1cc(=O)oc2cc(OC(C)C(=O)N3CCOCC3)ccc12 (stereo not given)	Bead autofluor 23796
CCOC(=O)c1ccc(NC(=S)NN)cc1	none
